Active and inactive are the calls of the source.
How the values were obtained:
[1] = optical density shifts of acrAB sulA E. coli – strain DRC41, OD650, 48 h, E. coli filamentation inducer project, primary screen (AID 1152); settings: higher = more signal, called active from +8 up or from −8 down;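 also: E. coli MC1000 strain DRC41 lacking acrAB efflux pump and sulA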
[2] = probe aLefty1 binding on compound microarray – biochemical, small-molecule microarray, 635/667 nm fluorescence, primary screen (AID 1153); settings: higher = more signal;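 also: score merges spot fluorescence with signal-to-noise ratio from the scanned slide images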
[3] = plasmodial surface anion channel blockers, osmotic lysis – cell-based, P. falciparum Indochina, OD700, 1 h, primary screen (AID 1154); settings: P. falciparum Indochina infected RBC osmotic lysis, higher = more signal, called active from +8 up or from −8 down
[4] = plasmodial surface anion channel blockers, osmotic lysis – cell-based, P. falciparum Indochina, OD700, 2 h, primary screen (AID 1155);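 also: lysis reports solute entry through the parasite surface anion channel PSAC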; settings: P. falciparum Indochina infected erythrocytes, higher = more signal, called active from +8 up or from −8 down
[5] = changes in parasitized red cell lysis, either direction – P. falciparum Indochina, OD700, 3 h, PSAC antagonist project, primary screen (AID 1156); settings: P. falciparum-infected erythrocytes, osmotic lysis, higher = more signal, called active from +8 up or from −8 down
[6] = plasmodial surface anion channel blockers, osmotic lysis – cell-based, P. falciparum Indochina, OD700, 18 h, primary screen (AID 1157); settings: P. falciparum Indochina infected erythrocytes, osmotic lysis OD700, 18 h; higher = more signal, called active from +8 up or from −8 down
[7] = S6 kinase pathway phospho-S6 level changes – cell-based, A549, cytoblot, luminescence, serum-stimulated, primary screen (AID 1158); settings: 5 h, higher = more signal;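 also: serum-stimulated A549 lung adenocarcinoma cells; signal is phosphorylated S6 detected by cytoblot immunostaining with HRP secondary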
[8] = target: NADPH oxidase 2 (Homo sapiens) (UniProt P04839); experiment: compounds shifting NOX2 Amplex Red fluorescence – cell-based, HEK293-NOX2, PMA-stimulated, NOX inhibitor project, primary screen (AID 1159); settings: 45 min, higher = more signal, called active from +8 up or from −8 down; also: test concentration not given here
NADPH oxidase 2 (Homo sapiens), sequence (P04839 whole entry, looked up): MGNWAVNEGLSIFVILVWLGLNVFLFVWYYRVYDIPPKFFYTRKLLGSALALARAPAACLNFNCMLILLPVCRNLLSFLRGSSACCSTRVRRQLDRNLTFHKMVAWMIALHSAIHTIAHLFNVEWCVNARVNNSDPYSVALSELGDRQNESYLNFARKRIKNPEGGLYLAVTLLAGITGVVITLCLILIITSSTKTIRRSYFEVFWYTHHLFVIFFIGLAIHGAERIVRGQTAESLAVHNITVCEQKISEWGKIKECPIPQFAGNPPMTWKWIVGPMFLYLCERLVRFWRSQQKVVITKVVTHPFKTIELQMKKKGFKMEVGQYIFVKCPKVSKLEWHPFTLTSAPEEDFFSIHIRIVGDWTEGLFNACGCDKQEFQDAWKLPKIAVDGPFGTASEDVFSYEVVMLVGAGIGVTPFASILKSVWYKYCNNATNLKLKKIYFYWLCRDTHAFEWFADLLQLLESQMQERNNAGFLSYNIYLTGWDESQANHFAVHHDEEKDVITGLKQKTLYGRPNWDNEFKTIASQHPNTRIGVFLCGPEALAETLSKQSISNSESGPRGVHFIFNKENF

[9] = target: NADPH oxidase 4 (Homo sapiens) (UniProt Q9NPH5); experiment: compounds shifting NOX4 Amplex Red fluorescence – cell-based, HEK293-NOX4, tetracycline-induced, NOX inhibitor project, primary screen (AID 1160); settings: HEK293-NOX4, Amplex Red H2O2 fluorescence, 45 min; higher = more signal, called active from +8 up or from −8 down
NADPH oxidase 4 (Homo sapiens), sequence (Q9NPH5 whole entry, looked up): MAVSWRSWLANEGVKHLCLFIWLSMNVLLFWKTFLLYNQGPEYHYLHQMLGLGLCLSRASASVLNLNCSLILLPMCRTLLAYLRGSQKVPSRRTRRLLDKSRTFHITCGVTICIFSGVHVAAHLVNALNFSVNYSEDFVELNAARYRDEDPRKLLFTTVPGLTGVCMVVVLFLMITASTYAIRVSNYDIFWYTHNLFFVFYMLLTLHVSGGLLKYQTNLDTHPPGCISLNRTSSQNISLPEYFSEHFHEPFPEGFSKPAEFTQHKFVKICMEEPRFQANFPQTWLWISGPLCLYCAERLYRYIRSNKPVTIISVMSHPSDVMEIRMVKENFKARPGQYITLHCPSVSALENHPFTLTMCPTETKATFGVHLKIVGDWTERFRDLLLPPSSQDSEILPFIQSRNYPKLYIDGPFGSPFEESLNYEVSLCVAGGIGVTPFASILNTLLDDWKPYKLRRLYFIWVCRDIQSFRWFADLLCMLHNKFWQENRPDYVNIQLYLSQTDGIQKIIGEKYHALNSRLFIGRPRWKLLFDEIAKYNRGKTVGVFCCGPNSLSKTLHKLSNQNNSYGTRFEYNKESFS

[10] = target: NADPH oxidase 5 (Homo sapiens) (UniProt Q96PH1); experiment: compounds shifting NOX5 Amplex Red fluorescence – cell-based, HEK293-NOX5, NOX inhibitor project, primary screen (AID 1161); settings: HEK293-NOX5, ionomycin, 45 min, higher = more signal
NADPH oxidase 5 (Homo sapiens), sequence (Q96PH1 whole entry, looked up): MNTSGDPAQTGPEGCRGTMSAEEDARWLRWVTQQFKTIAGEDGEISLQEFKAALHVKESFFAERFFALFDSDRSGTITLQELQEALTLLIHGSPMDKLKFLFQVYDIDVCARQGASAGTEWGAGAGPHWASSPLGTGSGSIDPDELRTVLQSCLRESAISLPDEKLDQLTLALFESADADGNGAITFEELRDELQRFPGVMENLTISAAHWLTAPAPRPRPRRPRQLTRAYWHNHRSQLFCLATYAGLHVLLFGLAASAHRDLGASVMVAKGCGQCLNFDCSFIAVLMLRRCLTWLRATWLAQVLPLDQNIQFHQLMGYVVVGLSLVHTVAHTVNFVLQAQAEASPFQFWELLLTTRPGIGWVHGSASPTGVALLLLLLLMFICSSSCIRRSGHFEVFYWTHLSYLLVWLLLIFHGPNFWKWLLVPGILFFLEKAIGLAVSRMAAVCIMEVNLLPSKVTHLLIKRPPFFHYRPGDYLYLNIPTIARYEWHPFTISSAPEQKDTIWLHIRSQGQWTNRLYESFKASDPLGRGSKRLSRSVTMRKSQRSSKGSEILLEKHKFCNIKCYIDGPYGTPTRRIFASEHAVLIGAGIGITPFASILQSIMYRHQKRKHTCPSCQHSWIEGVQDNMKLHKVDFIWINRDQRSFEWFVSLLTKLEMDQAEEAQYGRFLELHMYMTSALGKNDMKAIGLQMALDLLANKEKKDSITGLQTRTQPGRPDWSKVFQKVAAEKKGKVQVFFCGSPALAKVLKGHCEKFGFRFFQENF

[11] = compound effects on lung adenocarcinoma cell viability – A549, calcein-AM fluorescence, 48 h, basal, profiling panel (AID 1162); settings: higher = more signal; also: test concentration not given here
[12] = compound effects on differentiated 3T3-L1 adipocyte viability – cell-based, 3T3-L1 adipocytes, calcein-AM fluorescence, 48 h, basal, profiling panel (AID 1163); settings: 3T3-L1 adipocytes viability, higher = more signal; also: test concentration not given here
[13] = compound effects on hepatocellular carcinoma cell viability – HepG2, calcein-AM fluorescence, 48 h, basal, profiling panel (AID 1164); settings: higher = more signal; also: test concentration not given here
[14] = compound effects on multiple myeloma cell viability – MM1S, calcein-AM fluorescence, 48 h, basal, profiling panel (AID 1165); settings: higher = more signal;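 also: viability of MM1S multiple myeloma cells under basal unstimulated conditions; test concentration not given here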
[15] = calcein-AM signal in unstimulated myeloma cells – cell-based, calcein-AM fluorescence, 48 h, PK04 Diversity Set, profiling panel (AID 1166); settings: RPMI8226 myeloma viability, higher = more signal;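 also: cells grown under basal conditions without added stimulus; test concentration not given here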
[16] = JC-1 mitochondrial signal, unstimulated HepG2 cells – cell-based, JC-1 fluorescence, 24 h, 100 nL compound, profiling panel (AID 1167); settings: HepG2 mitochondrial potential, higher = more signal; also: test concentration not given here
[17] = JC-1 mitochondrial signal, unstimulated adipocytes – cell-based, JC-1 fluorescence, 3T3-L1 adipocytes, 24 h, 100 nL compound, profiling panel (AID 1168); settings: JC-1 mitochondrial fluorescence, higher = more signal, called active from +8 up or from −8 down; also: test concentration not given here
[18] = JC-1 mitochondrial signal, unstimulated myeloma cells – cell-based, JC-1 fluorescence, RPMI8226, 24 h, 100 nL compound, profiling panel (AID 1169); settings: JC-1 mitochondrial potential fluorescence, higher = more signal; also: test concentration not given here
[19] = JC-1 mitochondrial signal, unstimulated MM1S myeloma – cell-based, JC-1 fluorescence, 24 h, 100 nL compound, profiling panel (AID 1170); settings: MM1S mitochondrial potential, higher = more signal; also: test concentration not given here
[20] = resazurin metabolic signal in A549 cells – cell-based, resazurin fluorescence, 24 h, PK04 Diversity Set, profiling panel (AID 1171); settings: A549 viability, higher = more signal, called active from +8 up or from −8 down; also: test concentration not given here

## C=CC[C@@]1(C(=O)N2CCCCC2)N=C(c2ccc(OCCCO)cc2)O[C@@H]1c1ccccc1N=[N+]=[N-]
[1]
  z-score: 0.432 (inactive)
[2]
  composite z-score: 0.407
[3]
  z-score: 31.2 (active)
[4]
  z-score: 27.2 (active)
[5]
  z-score: 1.27 (inactive)
[6]
  z-score: 6.5 (inactive)
[7]
  z-score: 0.995
[8]
  z-score: -1.67 (inactive)
[9]
  z-score: 0.378 (inactive)
[10]
  z-score: -1.88
[11]
  z-score: -0.637
[12]
  z-score: 2.03
[13]
  z-score: -0.441
[14]
  z-score: -1.23
[15]
  z-score: -2.71
[16]
  z-score: 1.02
[17]
  z-score: 1.21 (inactive)
[18]
  z-score: -0.982
[19]
  z-score: -1.66
[20]
  z-score: -1.5 (inactive)

## CC(C)(C)OC(=O)CC[C@]1(C(=O)NCCN2CCOCC2)COC(c2ccc(OCCCO)cc2)=N1
[1]
  z-score: 1.04 (inactive)
[2]
  composite z-score: 0.319
[3]
  z-score: 18.7 (active)
[4]
  z-score: 2.01 (inactive)
[5]
  z-score: 0.0229 (inactive)
[6]
  z-score: 0.791 (inactive)
[7]
  z-score: -0.395
[8]
  z-score: -2.08 (inactive)
[9]
  z-score: 0.08 (inactive)
[10]
  z-score: -0.137
[11]
  z-score: 0.263
[12]
  z-score: -0.555
[13]
  z-score: 0.854
[14]
  z-score: -0.61
[15]
  z-score: 0.512
[16]
  z-score: 0.0561
[17]
  z-score: 0.588 (inactive)
[18]
  z-score: 0.212
[19]
  z-score: -0.699
[20]
  z-score: 0.412 (inactive)

## CC1CC/C=C\[C@H]2OC34C=CCN(Cc5ccccc5)C(=O)[C@H]3N(C(C)CO)C(=O)[C@@H]4C2C(=O)O1 (stereo not given in full)
[1]
  z-score: 0.537 (inactive)
[2]
  composite z-score: -0.0984
[3]
  z-score: 0.16 (inactive)
[4]
  z-score: 0.365 (inactive)
[5]
  z-score: 1.8 (inactive)
[6]
  z-score: 0.425 (inactive)
[7]
  z-score: -0.0395
[8]
  z-score: 0.799 (inactive)
[9]
  z-score: -0.657 (inactive)
[10]
  z-score: 1.27
[11]
  z-score: 0.278
[12]
  z-score: -0.979
[13]
  z-score: 0.679
[14]
  z-score: 0.998
[15]
  z-score: -0.182
[16]
  z-score: 0.554
[17]
  z-score: 0.219 (inactive)
[18]
  z-score: 1.11
[19]
  z-score: 0.741
[20]
  z-score: 0.418 (inactive)

## COc1ccc(NN2C(C(O)c3ccc(N(C)C)cc3)C=CC3C(=O)N(C4CCCCC4)C(=O)C32)cc1 (stereo not given)
[1]
  z-score: -0.446 (inactive)
[2]
  composite z-score: 0.384
[3]
  z-score: 5.03 (inactive)
[4]
  z-score: 0.589 (inactive)
[5]
  z-score: 0.193 (inactive)
[6]
  z-score: 0.484 (inactive)
[7]
  z-score: -0.25
[8]
  z-score: -0.759 (inactive)
[9]
  z-score: -3.43 (inactive)
[10]
  z-score: -2.98
[11]
  z-score: -0.441
[12]
  z-score: -1.13
[13]
  z-score: -0.173
[14]
  z-score: 0.0375
[15]
  z-score: -0.136
[16]
  z-score: -0.134
[17]
  z-score: -0.771 (inactive)
[18]
  z-score: 0.651
[19]
  z-score: -1.63
[20]
  z-score: 0.19 (inactive)

## CN1CCC(CCCO)=CC1c1cccs1 (stereo not given)
[1]
  z-score: -0.193 (inactive)
[2]
  composite z-score: -0.103
[3]
  z-score: 1.77 (inactive)
[4]
  z-score: 0.144 (inactive)
[5]
  z-score: -0.311 (inactive)
[6]
  z-score: 0.0874 (inactive)
[7]
  z-score: 0.362
[8]
  z-score: 0.151 (inactive)
[9]
  z-score: 0.249 (inactive)
[10]
  z-score: -0.115
[11]
  z-score: 0.251
[12]
  z-score: 0.335
[13]
  z-score: 0.369
[14]
  z-score: 0.277
[15]
  z-score: 0.0383
[16]
  z-score: -0.927
[17]
  z-score: -1.51 (inactive)
[18]
  z-score: 0.247
[19]
  z-score: 0.00928
[20]
  z-score: -0.0596 (inactive)

## COCCCNC(=O)[C@@]1(Cc2ccccc2CN=[N+]=[N-])N=C(c2ccc(OCCCO)cc2)O[C@H]1c1ccccc1CN=[N+]=[N-]
[1]
  z-score: 1.16 (inactive)
[2]
  composite z-score: 0.123
[3]
  z-score: 31.4 (active)
[4]
  z-score: 48.5 (active)
[5]
  z-score: 2.97 (inactive)
[6]
  z-score: 26.4 (active)
[7]
  z-score: 2.88
[8]
  z-score: -3.05 (inactive)
[9]
  z-score: -0.796 (inactive)
[10]
  z-score: -1.91
[11]
  z-score: -0.768
[12]
  z-score: 1.56
[13]
  z-score: -0.983
[14]
  z-score: -2.88
[15]
  z-score: -3.94
[16]
  z-score: 1.57
[17]
  z-score: 2.31 (inactive)
[18]
  z-score: -1.2
[19]
  z-score: -2.64
[20]
  z-score: -1.2 (inactive)

## COCCCNC(=O)[C@]1(Cc2ccccc2)N=C(c2ccc(OCCCO)cc2)O[C@@H]1c1ccccc1CN=[N+]=[N-]
[1]
  z-score: 1.41 (inactive)
[2]
  composite z-score: 0.401
[3]
  z-score: 27.1 (active)
[4]
  z-score: 18.1 (active)
[5]
  z-score: 1.44 (inactive)
[6]
  z-score: 2.62 (inactive)
[7]
  z-score: 2.35
[8]
  z-score: -0.158 (inactive)
[9]
  z-score: 1.26 (inactive)
[10]
  z-score: 2.44
[11]
  z-score: 1.16
[12]
  z-score: 0.52
[13]
  z-score: 1.57
[14]
  z-score: -0.488
[15]
  z-score: -2.52
[16]
  z-score: 2.15
[17]
  z-score: -0.0892 (inactive)
[18]
  z-score: -0.985
[19]
  z-score: -0.712
[20]
  z-score: -1.43 (inactive)

## COc1cc(CO)cc(I)c1O[C@H]1C=C(C(=O)NCCO)C[C@@H](NC[C@@H]2CCCO2)[C@@H]1O
[1]
  z-score: 2.35 (inactive)
[2]
  composite z-score: -0.0075
[3]
  z-score: 3.81 (inactive)
[4]
  z-score: 0.585 (inactive)
[5]
  z-score: 1.4 (inactive)
[6]
  z-score: 0.303 (inactive)
[7]
  z-score: 0.687
[8]
  z-score: -0.144 (inactive)
[9]
  z-score: 0.492 (inactive)
[10]
  z-score: -0.0544
[11]
  z-score: 1
[12]
  z-score: -0.134
[13]
  z-score: 0.7
[14]
  z-score: 0.583
[15]
  z-score: 0.327
[16]
  z-score: 0.65
[17]
  z-score: 0.239 (inactive)
[18]
  z-score: -0.18
[19]
  z-score: -1.9
[20]
  z-score: 0.222 (inactive)

## CCCCCCc1nc(-c2ccc(-c3ccc(Cl)c(Cl)c3)o2)c(C)c2c1[Si](C(C)C)(C(C)C)OC2
[1]
  z-score: -0.369 (inactive)
[2]
  composite z-score: -0.198
[3]
  z-score: 1.88 (inactive)
[4]
  z-score: -0.712 (inactive)
[5]
  z-score: 0.627 (inactive)
[6]
  z-score: -1.57 (inactive)
[7]
  z-score: 1.7
[8]
  z-score: -4.51 (inactive)
[9]
  z-score: -2.74 (inactive)
[10]
  z-score: -4.66
[11]
  z-score: -2.55
[12]
  z-score: 0.438
[13]
  z-score: -1.55
[14]
  z-score: -3.25
[15]
  z-score: -4.25
[16]
  z-score: -3.26
[17]
  z-score: 0.113 (inactive)
[18]
  z-score: -0.977
[19]
  z-score: -1.68
[20]
  z-score: -0.312 (inactive)

— PubChem BioAssay
